Activity calls are given as the source filed them.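 How the source made its calls: active means normalized viability below 100% at a tested concentration; inactive means the rest.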
Test: drug combination growth inhibition, ovarian cancer – cell-based, oncology-focused library, rucaparib conditional, profiling panel (AID 1508598)
Conditions: patient-derived ovarian cancer cells, CellTiter-Glo viability, 144 h; at 0.0781 µM; OCI-P5x cells; without rucaparib; active compounds read low

Question: Which viability does the source give for `CNC(=O)c1ccc(N2C(=S)N(c3ccc(C#N)c(C(F)(F)F)c3)C(=O)C2(C)C)cc1F` here?
Answer: 85.3% (active)

Question: Which viability does the source give for `Cn1cncc1[C@@](N)(c1ccc(Cl)cc1)c1ccc2c(c1)c(-c1cccc(Cl)c1)cc(=O)n2C` here?
Answer: 67.4% (active)

Question: Which viability does the source give for `O=C(O)c1ccc2c(c1)nc(Nc1cccc(Cl)c1)c1ccncc12` here?
Answer: 110% (inactive)

Question: Which viability does the source give for `CC(C)C[C@H](NC(=O)CNC(=O)c1cc(Cl)ccc1Cl)B(O)O` here?
Answer: 80.5% (active)

Question: For `CC1(C)CCC(c2ccc(Cl)cc2)=C(CN2CCN(c3ccc(C(=O)NS(=O)(=O)c4ccc(N[C@H](CCN5CCOCC5)CSc5ccccc5)c(S(=O)(=O)C(F)(F)F)c4)cc3)CC2)C1`, which viability is on record?
Answer: 102% (inactive)

Question: Which viability does the source give for `C#Cc1cccc(Nc2ncnc3cc(OCCOC)c(OCCO)cc23)c1` here?
Answer: 106% (inactive)

Question: Which viability does the source give for `CC(C)CC(=O)Nc1n[nH]c2c1CN(C(=O)C1CCN(C)CC1)C2(C)C` here?
Answer: 122% (inactive)

Question: For `C=CCn1c(=O)c2cnc(Nc3ccc(N4CCN(C)CC4)cc3)nc2n1-c1cccc(C(C)(C)O)n1`, which viability is on record?
Answer: 92.8% (active)

Question: For `O=C(O)[C@H](Cc1c[nH]c2ccccc12)N1C(=O)c2ccccc2C1=O`, which viability is on record?
Answer: 98.7% (active)

Question: For `O=C(NC1CCNCC1)c1[nH]ncc1NC(=O)c1c(Cl)cccc1Cl`, which viability is on record?
Answer: 89.4% (active)

Question: With `CC(C)C[C@H](NC(=O)CNC(=O)c1cc(Cl)ccc1Cl)B1OC(=O)CC(CC(=O)O)(C(=O)O)O1` (some centres undefined) as the compound, how does the viability read?
Answer: 100% (inactive)

Same assay, conditions: patient-derived ovarian cancer cells, CellTiter-Glo viability, 144 h; at 0.313 µM; OCI-C5x cells; with rucaparib 10 µM; active compounds read low; 100% = cells with rucaparib alone

Question: With `CNC(=O)c1ccc(N2C(=S)N(c3ccc(C#N)c(C(F)(F)F)c3)C(=O)C2(C)C)cc1F` as the compound, how does the viability read?
Answer: 108% (inactive)

Question: For `Cn1cncc1[C@@](N)(c1ccc(Cl)cc1)c1ccc2c(c1)c(-c1cccc(Cl)c1)cc(=O)n2C`, which viability is on record?
Answer: 113% (inactive)

Question: For `O=C(O)c1ccc2c(c1)nc(Nc1cccc(Cl)c1)c1ccncc12`, which viability is on record?
Answer: 96.1% (active)

Question: Which viability does the source give for `CC(C)C[C@H](NC(=O)CNC(=O)c1cc(Cl)ccc1Cl)B(O)O` here?
Answer: 30.3% (active)

Question: With `CC1(C)CCC(c2ccc(Cl)cc2)=C(CN2CCN(c3ccc(C(=O)NS(=O)(=O)c4ccc(N[C@H](CCN5CCOCC5)CSc5ccccc5)c(S(=O)(=O)C(F)(F)F)c4)cc3)CC2)C1` as the compound, how does the viability read?
Answer: 10.6% (active)

Question: With `C#Cc1cccc(Nc2ncnc3cc(OCCOC)c(OCCO)cc23)c1` as the compound, how does the viability read?
Answer: 100% (active)

Question: Which viability does the source give for `CC(C)CC(=O)Nc1n[nH]c2c1CN(C(=O)C1CCN(C)CC1)C2(C)C` here?
Answer: 109% (inactive)

Question: Which viability does the source give for `C=CCn1c(=O)c2cnc(Nc3ccc(N4CCN(C)CC4)cc3)nc2n1-c1cccc(C(C)(C)O)n1` here?
Answer: 69.6% (active)

Question: With `O=C(O)[C@H](Cc1c[nH]c2ccccc12)N1C(=O)c2ccccc2C1=O` as the compound, how does the viability read?
Answer: 115% (inactive)

Question: With `O=C(NC1CCNCC1)c1[nH]ncc1NC(=O)c1c(Cl)cccc1Cl` as the compound, how does the viability read?
Answer: 86.2% (active)

Question: For `CC(C)C[C@H](NC(=O)CNC(=O)c1cc(Cl)ccc1Cl)B1OC(=O)CC(CC(=O)O)(C(=O)O)O1` (some centres undefined), which viability is on record?
Answer: 25% (active)

Same assay, conditions: patient-derived ovarian cancer cells, CellTiter-Glo viability, 144 h; at 0.313 µM; OCI-C5x cells; without rucaparib; active compounds read low

Question: With `CNC(=O)c1ccc(N2C(=S)N(c3ccc(C#N)c(C(F)(F)F)c3)C(=O)C2(C)C)cc1F` as the compound, how does the viability read?
Answer: 96.4% (active)

Question: With `Cn1cncc1[C@@](N)(c1ccc(Cl)cc1)c1ccc2c(c1)c(-c1cccc(Cl)c1)cc(=O)n2C` as the compound, how does the viability read?
Answer: 99.3% (active)

Question: With `O=C(O)c1ccc2c(c1)nc(Nc1cccc(Cl)c1)c1ccncc12` as the compound, how does the viability read?
Answer: 115% (inactive)

Question: With `CC(C)C[C@H](NC(=O)CNC(=O)c1cc(Cl)ccc1Cl)B(O)O` as the compound, how does the viability read?
Answer: 22.4% (active)

Question: Which viability does the source give for `CC1(C)CCC(c2ccc(Cl)cc2)=C(CN2CCN(c3ccc(C(=O)NS(=O)(=O)c4ccc(N[C@H](CCN5CCOCC5)CSc5ccccc5)c(S(=O)(=O)C(F)(F)F)c4)cc3)CC2)C1` here?
Answer: 18.4% (active)

Question: With `C#Cc1cccc(Nc2ncnc3cc(OCCOC)c(OCCO)cc23)c1` as the compound, how does the viability read?
Answer: 102% (inactive)

Question: With `CC(C)CC(=O)Nc1n[nH]c2c1CN(C(=O)C1CCN(C)CC1)C2(C)C` as the compound, how does the viability read?
Answer: 118% (inactive)

Question: For `C=CCn1c(=O)c2cnc(Nc3ccc(N4CCN(C)CC4)cc3)nc2n1-c1cccc(C(C)(C)O)n1`, which viability is on record?
Answer: 55.3% (active)

Question: With `O=C(O)[C@H](Cc1c[nH]c2ccccc12)N1C(=O)c2ccccc2C1=O` as the compound, how does the viability read?
Answer: 119% (inactive)

Question: With `O=C(NC1CCNCC1)c1[nH]ncc1NC(=O)c1c(Cl)cccc1Cl` as the compound, how does the viability read?
Answer: 99.6% (active)

Question: For `CC(C)C[C@H](NC(=O)CNC(=O)c1cc(Cl)ccc1Cl)B1OC(=O)CC(CC(=O)O)(C(=O)O)O1` (some centres undefined), which viability is on record?
Answer: 16.8% (active)

Same assay, conditions: patient-derived ovarian cancer cells, CellTiter-Glo viability, 144 h; at 0.313 µM; OCI-P5x cells; with rucaparib 20 µM; active compounds read low; 100% = cells with rucaparib alone

Question: For `CNC(=O)c1ccc(N2C(=S)N(c3ccc(C#N)c(C(F)(F)F)c3)C(=O)C2(C)C)cc1F`, which viability is on record?
Answer: 102% (inactive)

Question: With `Cn1cncc1[C@@](N)(c1ccc(Cl)cc1)c1ccc2c(c1)c(-c1cccc(Cl)c1)cc(=O)n2C` as the compound, how does the viability read?
Answer: 74.4% (active)

Question: Which viability does the source give for `O=C(O)c1ccc2c(c1)nc(Nc1cccc(Cl)c1)c1ccncc12` here?
Answer: 94.3% (active)

Question: With `CC(C)C[C@H](NC(=O)CNC(=O)c1cc(Cl)ccc1Cl)B(O)O` as the compound, how does the viability read?
Answer: 22% (active)

Question: For `CC1(C)CCC(c2ccc(Cl)cc2)=C(CN2CCN(c3ccc(C(=O)NS(=O)(=O)c4ccc(N[C@H](CCN5CCOCC5)CSc5ccccc5)c(S(=O)(=O)C(F)(F)F)c4)cc3)CC2)C1`, which viability is on record?
Answer: 100% (inactive)

Question: For `C#Cc1cccc(Nc2ncnc3cc(OCCOC)c(OCCO)cc23)c1`, which viability is on record?
Answer: 97.1% (active)

Question: For `CC(C)CC(=O)Nc1n[nH]c2c1CN(C(=O)C1CCN(C)CC1)C2(C)C`, which viability is on record?
Answer: 99.5% (active)

Question: With `C=CCn1c(=O)c2cnc(Nc3ccc(N4CCN(C)CC4)cc3)nc2n1-c1cccc(C(C)(C)O)n1` as the compound, how does the viability read?
Answer: 65.5% (active)

Question: For `O=C(O)[C@H](Cc1c[nH]c2ccccc12)N1C(=O)c2ccccc2C1=O`, which viability is on record?
Answer: 63.7% (active)

Question: Which viability does the source give for `O=C(NC1CCNCC1)c1[nH]ncc1NC(=O)c1c(Cl)cccc1Cl` here?
Answer: 88% (active)

Question: With `CC(C)C[C@H](NC(=O)CNC(=O)c1cc(Cl)ccc1Cl)B1OC(=O)CC(CC(=O)O)(C(=O)O)O1` (some centres undefined) as the compound, how does the viability read?
Answer: 12.3% (active)
